Source: PubChem BioAssay (NCATS)
Records with an inconclusive call do not appear. Activity calls are given as the source filed them. Calls come from the whole dose curve; as a rule, active = well fitted inhibition curve with a large enough effect; inconclusive = small, poorly fitted or top-dose-only effect; inactive = no such curve, though single readings can be large or run the other way.

Assay: Confirmatory screen NINDS Rhodamine qHTS for Zika virus inhibitors (AID 1347161); note: nearly all actives have a fitted effect of over 60% in size
Conditions: purified enzyme assay, Rhodamine110 substrate fluorescence, 15 min
How it was run: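 Enzyme (25 nM, linked NS2B-NS3) was preincubated 15 min with compound in 10 mM Tris-HCl pH 8.0, 0.01% Tween 20. Rhodamine110 substrate (1.5 microM) was then added and fluorescence read at start and after 15 min.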
Potency is the fitted concentration of half-maximal effect.

**Q.** Which Potency does the source give for `OC[C@H]1O[C@@H](Oc2ccc(O)c3cccc(O)c23)[C@H](O)[C@@H](O)[C@@H]1O` here?
**A.** The Potency was 6.1 µM (active).

**Q.** For `CC1C/C=C/C=C\CCCCC(O)C/C=C/C(=O)O1` (stereo not drawn), which Potency is on record?
**A.** Its Potency is 49.4 µM (active).

**Q.** Which Potency does the source give for `Cc1nn(C)c(COc2ccc(N3CCN(S(=O)(=O)N(C)C)CC3)cc2)c1-c1cccc2c(CCCOc3cccc4ccccc34)c(C(=O)O)n(CCN3CCOCC3)c12` here?
**A.** The Potency was 1.56 µM (active).

**Q.** For `CCCCS(=O)(=O)Nc1ncnc(OCCOc2ncc(Br)cn2)c1-c1ccc(Br)cc1`, which Potency is on record?
**A.** Its Potency is 35 µM (active).

**Q.** With `C=C1CC23CCC4[C@@](C)(CCC[C@@]4(C)C(=O)O)C2CCC1C3` (stereo partly drawn) as the compound, how does the Potency read?
**A.** The Potency was 44.1 µM (active).

**Q.** With `NCc1ccc(OCCCc2sc(-c3ccc4c(c3)/C(=N/Nc3nc5ccccc5s3)CCC4)nc2C(=O)O)cc1` as the compound, how does the Potency read?
**A.** Its Potency is 17.5 µM (active).

**Q.** With `CC1(C)CC2C3=CCC4C5(C)CCC(OC6OC(CO)C(O)C(OC7OC(CO)C(O)C(OC8OC(CO)C(O)C(OC9OC(COC%10OC(CO)C(O)C(O)C%10O)C(O)C(O)C9O)C8O)C7O)C6O)C(C)(C)C5CCC4(C)C3(C)CCC2(C(=O)O)CC1O` (stereo not drawn) as the compound, how does the Potency read?
**A.** Its Potency is 7.42 µM (active).

**Q.** For `CC(C)(O)C1CC=C(C(=O)OCC2OC(Oc3c(O)cc(C(=O)O)cc3O)C(O)C(O)C2O)CC1` (stereo not drawn), which Potency is on record?
**A.** The Potency was 7.64 µM (active).
